Assay results: PubChem BioAssay (NCI)
About 83,000 compounds went through this panel and 20% of them were active in at least one assay; those are over-represented in the sample as a whole.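 Treatment: one concentration, 48 hours, 96-well format. Scoring: percent growth, with anything below 10 considered active.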 Unmarked numbers belong to inactive results. Activity calls are given as the source filed them.

tested on: SR leukemia; experiment: NCI-60 one-dose screen, 48 h (100 = growth as untreated, 0 = no growth, -100 = all killed); details: 10 µM unless noted

Compound | growth
Cn1cc(C(=O)c2nc(-c3c[nH]c4ccc(F)cc34)no2)c2cc(F)ccc21 | 48.1%
c1ccc(Cn2cc(-c3nc4ccccc4s3)c3cccnc32)cc1 | 112%
O=[N+]([O-])c1ccccc1/C=N\NC(=S)N/N=C/c1ccccc1[N+](=O)[O-] | 19%
Cn1cc(C(=O)c2nc(-c3c[nH]c4ccc(Br)cc34)no2)c2cc(F)ccc21 | 101%
COc1cccc(-c2nc(SCC(=O)Nc3ccc(C(=O)/C=C/c4ccc(OC)c(OC)c4)cc3)[nH]c(=O)c2C#N)c1 | 60.6%
Cc1cc(N2CCN(C)CC2)nc(NC2CCCC(Nc3ccnc4cc(Cl)ccc34)C2)n1 (stereo not drawn) | -31% (active)
COCCNc1ccc2c3c(cccc13)C(=O)N(CCN(C)C)C2=O | -40.1% (active)
FC(F)(F)c1[nH]ncc1-c1nc2ccc3n[nH]c(C#Cc4cccnc4)c3c2c2c1CCCC2 | 14.2%
Cc1ccc(/C=C2\SC(=S)N(CC(=O)NCCCN3CCOCC3)C2=O)cc1 | 97.2%
Cc1ncc(C(=O)Nc2ccc(CN3CCN(C)CC3)c(C(F)(F)F)c2)cc1C#Cc1cnc2cccnn12 | -14.9% (active)
CC(C)(C)CC(C)(C)c1ccc(OCCOCC[N+](C)(C)Cc2ccccc2)cc1 | -50.8% (active)
O=C1Nc2c(ccc(Cl)c2Cl)/C1=C\c1cc(C(F)(F)F)cc(C(F)(F)F)c1 | -41.1% (active)
Cc1cc2c3ccccc3ccc2[n+]2ccccc12 | -22.5% (active)
COc1ccc(C2C(C#N)=C(N)Oc3n[nH]c(-c4cccs4)c32)cc1I (stereo not drawn) | 53.2%
COc1ccc(-n2nc(C)c3c(Nc4ccc(NC(=O)Nc5cc(C(F)(F)F)ccc5F)cc4)ncnc32)cc1 | 28.4%
CC1=CC(C)(C)Nc2ccc(Cc3ccc4c(c3)C(C)=CC(C)(C)N4)cc21 | 118%
Clc1ccc2c(NCCNc3nc(N4CCCCC4)nc4ccccc34)ccnc2c1 | -29.5% (active)
Cc1ccc(C(SCC(N)C(=O)O)(c2ccccc2)c2ccc(C)cc2)cc1 (stereo not drawn) | -29.8% (active)
CCN1CCN(c2nc(NCCNc3ccnc4cc(Cl)ccc34)c3ccccc3n2)CC1 | -25.5% (active)

Compound | growth
CCN(CC)S(=O)(=O)c1ccc(OC)c(NC(=O)c2[nH]c(C)c3c2CCCCC3=O)c1 | 43.4%
CCCc1cc(=O)n2c(C(=O)Nc3cccc(C(=O)OCC)c3)c(C(=O)Nc3ccc(F)cc3)sc2n1 | 82.4% [30 µM]
OC(COc1cccc2ccccc12)CN1CCN(c2ccccc2Cl)CC1 (stereo not drawn) | 78.3%
Clc1ccc2nc3nc4ccc[nH]c4cc3c2c1 | 39.6%
CN(C)C(=S)N=Nc1c(O)[nH]c2ccccc12 | -17.8% (active)
Cc1cn2c(/C=C3/C(=O)Nc4c3ccc3ccccc43)c(C(F)(F)F)nc2s1 | 8.46% (active)
COc1ccc(C(=S)N2CCN(c3cccc(Cl)c3)CC2)cc1 | 90.6%
C#CCOc1ccc2ncnc(Nc3cccc(CNC(=O)CCl)c3)c2c1 | 25.1% [8.25 µM]
O=c1c2c3c(sc2nc(N/N=C/c2cn(-c4ccccc4)nc2-c2ccc(Cl)cc2)n1Cc1ccccc1)CCCC3 | 59.3%
O=C(CN1C(=O)/C(=C/c2ccc(Cl)cc2)SC1=S)NCCCN1CCOCC1 | 97.8%
CN(C)c1ccc(NC(=O)c2ccc(/C=C/C(=O)c3ncc[nH]3)cc2)cc1 | 5.75% (active)
CN1CCN=C1c1ccc(NC(=O)c2ccc(C(=O)Nc3ccc(C4=NCCN4C)cc3)cc2)cc1 | 89.4%
O=c1cc(CSc2nnc(SCc3cc(=O)oc4c3ccc3ccccc34)o2)c2ccc3ccccc3c2o1 | 91.7%
Oc1ccccc1-c1nnc(CNc2ccc(Cl)cc2)o1 | 10.4%
CCN(CC)c1ccc(/C=N\NC(=O)/C=C/C=C/c2ccc3c(c2)OCO3)c(O)c1 | 17.6%
O=C(Cc1ccc(/C=C/C(=O)c2ncc[nH]2)cc1)Nc1ccc(F)cc1 | -2.77% (active)
CSc1ccc(-c2n[nH]nc2-c2cc3ccccc3s2)cc1 | 24.9%
CC(C)(C)N1CCC1CN (stereo not drawn) | 101%
Cc1cc(N2CCCCCC2)nc(NC2CCCC(Nc3ccnc4cc(Cl)ccc34)C2)n1 (stereo not drawn) | -65.8% (active)

tested on: RPMI-8226 leukemia; experiment: as above; details: 10 µM unless noted

Compound | growth
Cn1cc(C(=O)c2nc(-c3c[nH]c4ccc(F)cc34)no2)c2cc(F)ccc21 | 98.8%
c1ccc(Cn2cc(-c3nc4ccccc4s3)c3cccnc32)cc1 | 99.9%
O=[N+]([O-])c1ccccc1/C=N\NC(=S)N/N=C/c1ccccc1[N+](=O)[O-] | 87.3%
Cn1cc(C(=O)c2nc(-c3c[nH]c4ccc(Br)cc34)no2)c2cc(F)ccc21 | 99.5%
COc1cccc(-c2nc(SCC(=O)Nc3ccc(C(=O)/C=C/c4ccc(OC)c(OC)c4)cc3)[nH]c(=O)c2C#N)c1 | 93.3%
Cc1cc(N2CCN(C)CC2)nc(NC2CCCC(Nc3ccnc4cc(Cl)ccc34)C2)n1 (stereo not drawn) | -47.8% (active)
COCCNc1ccc2c3c(cccc13)C(=O)N(CCN(C)C)C2=O | -0.282% (active)
FC(F)(F)c1[nH]ncc1-c1nc2ccc3n[nH]c(C#Cc4cccnc4)c3c2c2c1CCCC2 | 47.7%
Cc1ccc(/C=C2\SC(=S)N(CC(=O)NCCCN3CCOCC3)C2=O)cc1 | 95.9%
Cc1ncc(C(=O)Nc2ccc(CN3CCN(C)CC3)c(C(F)(F)F)c2)cc1C#Cc1cnc2cccnn12 | 2.24% (active)
CC(C)(C)CC(C)(C)c1ccc(OCCOCC[N+](C)(C)Cc2ccccc2)cc1 | -60.3% (active)
O=C1Nc2c(ccc(Cl)c2Cl)/C1=C\c1cc(C(F)(F)F)cc(C(F)(F)F)c1 | 25.6%
COc1ccc(C2C(C#N)=C(N)Oc3n[nH]c(-c4cccs4)c32)cc1I (stereo not drawn) | 78.8%
COc1ccc(-n2nc(C)c3c(Nc4ccc(NC(=O)Nc5cc(C(F)(F)F)ccc5F)cc4)ncnc32)cc1 | 4.77% (active)
Clc1ccc2c(NCCNc3nc(N4CCCCC4)nc4ccccc34)ccnc2c1 | -41.6% (active)
CCN1CCN(c2nc(NCCNc3ccnc4cc(Cl)ccc34)c3ccccc3n2)CC1 | -25.4% (active)
CCN(CC)S(=O)(=O)c1ccc(OC)c(NC(=O)c2[nH]c(C)c3c2CCCCC3=O)c1 | 16.7%
CCCc1cc(=O)n2c(C(=O)Nc3cccc(C(=O)OCC)c3)c(C(=O)Nc3ccc(F)cc3)sc2n1 | 57% [30 µM]
Clc1ccc2nc3nc4ccc[nH]c4cc3c2c1 | 65.5%
Cc1cn2c(/C=C3/C(=O)Nc4c3ccc3ccccc43)c(C(F)(F)F)nc2s1 | 14.7%
C#CCOc1ccc2ncnc(Nc3cccc(CNC(=O)CCl)c3)c2c1 | 37.7% [8.25 µM]
O=c1c2c3c(sc2nc(N/N=C/c2cn(-c4ccccc4)nc2-c2ccc(Cl)cc2)n1Cc1ccccc1)CCCC3 | 119%
O=C(CN1C(=O)/C(=C/c2ccc(Cl)cc2)SC1=S)NCCCN1CCOCC1 | 96%
CN(C)c1ccc(NC(=O)c2ccc(/C=C/C(=O)c3ncc[nH]3)cc2)cc1 | -4.78% (active)
O=c1cc(CSc2nnc(SCc3cc(=O)oc4c3ccc3ccccc34)o2)c2ccc3ccccc3c2o1 | 99.8%
Oc1ccccc1-c1nnc(CNc2ccc(Cl)cc2)o1 | 23.4%
CCN(CC)c1ccc(/C=N\NC(=O)/C=C/C=C/c2ccc3c(c2)OCO3)c(O)c1 | 53.6%
O=C(Cc1ccc(/C=C/C(=O)c2ncc[nH]2)cc1)Nc1ccc(F)cc1 | -17.9% (active)
CSc1ccc(-c2n[nH]nc2-c2cc3ccccc3s2)cc1 | 40.1%
Cc1cc(N2CCCCCC2)nc(NC2CCCC(Nc3ccnc4cc(Cl)ccc34)C2)n1 (stereo not drawn) | -57% (active)
